Where two headings read alike, the source gives them in different places.
Tests used:
[1] = tested on: ZAK; conditions: concentration: 1 μM,replicates: in singlicate; n = 1
[2] = tested on: ZAP70; conditions: concentration: 1 μM,replicates: in singlicate; n = 1
[3] = tested on: T1, p38-alpha; conditions: n = 1
T1 construct: gene MAPK14

[4] = tested on: T2, p38-beta; conditions: concentration: 1 μM,replicates: in singlicate; n = 1
T2 construct: gene MAPK11

[5] = tested on: p38-delta; conditions: concentration: 1 μM,replicates: in singlicate; n = 1
[6] = tested on: T3, p38-gamma; conditions: concentration: 1 μM,replicates: in singlicate; n = 1
T3 construct: gene MAPK12

[7] = concentration: 1 μM,replicates: in singlicate
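Further: KINOMEscan kinase panel screen.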

`O=C(NCCCN1CCOC1=O)c1cnc(NCc2cc(Cl)ccc2Cl)nc1NC1CCCC1` was tested, and the “%Inh” value [1] was 10%, the “%Inh” value [2] was 0% and the “%Inh” value [3, 7] was 9%. For the same molecule, the “%Inh” value [4] was 0%, the “%Inh” value [5] was 44% and the “%Inh” value [6] was 1%.
With `C=CC(=O)Nc1cc2c(Nc3ccc(F)c(Cl)c3)ncnc2cc1OCCCN1CCOCC1` [GW781483] the “%Inh” value [1] was 0%, the “%Inh” value [2] was 31% and the “%Inh” value [3, 7] was 19%. For the same molecule, the “%Inh” value [4] was 0%, the “%Inh” value [5] was 20% and the “%Inh” value [6] was 0%.
`CN(C)CC(O)COc1ccc(Nc2nccc(-c3cnn4nc(N5CCOCC5)ccc34)n2)cc1` (stereo not shown) [GW767488] was tested, and the “%Inh” value [1] was 14%, the “%Inh” value [2] was 36% and the “%Inh” value [3, 7] was 6%. The “%Inh” value [4] was 23%, the “%Inh” value [5] was 38% and the “%Inh” value [6] was 73%.
For `Cl.Cl.NC[C@H](CC1CCCCC1)NC(=O)c1cc(Br)c(-c2ccnc3[nH]ccc23)s1` [GSK1581427], the “%Inh” value [1] was 0%, the “%Inh” value [2] was 0% and the “%Inh” value [3, 7] was 0%. For the same molecule, the “%Inh” value [4] was 0%, the “%Inh” value [5] was 4% and the “%Inh” value [6] was 0%.
For `Cc1ccc2c(-c3ccncc3)c(-c3ccc(F)cc3)nn2c1.Cl` [GW461484], the “%Inh” value [1] was 14%, the “%Inh” value [2] was 0% and the “%Inh” value [3, 7] was 99.9%. For the same molecule, the “%Inh” value [4] was 39%, the “%Inh” value [5] was 13% and the “%Inh” value [6] was 12%.
For `Nc1nc(Nc2ccccc2)cc(-c2ccc3c(N)n[nH]c3c2)n1` [GSK2225749], the “%Inh” value [1] was 3%, the “%Inh” value [2] was 0% and the “%Inh” value [3, 7] was 0%. For the same molecule, the “%Inh” value [4] was 0%, the “%Inh” value [5] was 0% and the “%Inh” value [6] was 0%.
`Cl.Cl.Nc1nc(-c2ccc3c(N)n[nH]c3c2)cc(N2CCCC(NC(=O)c3ccccc3)C2)n1` (stereo not shown) [GSK2286775] was tested, and the “%Inh” value [1] was 100%, the “%Inh” value [2] was 0% and the “%Inh” value [3, 7] was 0%. The “%Inh” value [4] was 0%, the “%Inh” value [5] was 21% and the “%Inh” value [6] was 21%.
`Cc1cc(C(=O)Nc2ccc(Oc3ccc4nc(NC(=O)C5CC5)cn4n3)cc2)nn1-c1ccccc1` was tested, and the “%Inh” value [1] was 48%, the “%Inh” value [2] was 0% and the “%Inh” value [3, 7] was 11%. For the same molecule, the “%Inh” value [4] was 27%, the “%Inh” value [5] was 0% and the “%Inh” value [6] was 52%.
In the case of `Cc1cc2cn[nH]c2cc1-c1cccc2c(N)c(C(N)=O)nnc12`, the “%Inh” value [1] was 21%, the “%Inh” value [2] was 32% and the “%Inh” value [3, 7] was 0%. The “%Inh” value [4] was 2%, the “%Inh” value [5] was 0% and the “%Inh” value [6] was 52%.
In the case of `O=C(NCCNc1ccnc(NCc2ccc(F)cc2)n1)c1cc2ccccc2s1` [GSK1379944], the “%Inh” value [1] was 14%, the “%Inh” value [2] was 0% and the “%Inh” value [3, 7] was 77%. For the same molecule, the “%Inh” value [4] was 0%, the “%Inh” value [5] was 40% and the “%Inh” value [6] was 0%.
`Cl.Cl.NC[C@H](Cc1ccc(C(F)(F)F)cc1)NC(=O)c1cc(Br)c(-c2ccnc3[nH]ccc23)s1` [GSK1487252] was tested, and the “%Inh” value [1] was 0%, the “%Inh” value [2] was 0% and the “%Inh” value [3, 7] was 0%. For the same molecule, the “%Inh” value [4] was 0%, the “%Inh” value [5] was 12% and the “%Inh” value [6] was 38%.
In the case of `CCN(CC)CCOc1ccc(Nc2ncc3cc(-c4c(Cl)cccc4Cl)c(=O)n(C)c3n2)cc1` [SB-601273], the “%Inh” value [1] was 94.2%, the “%Inh” value [2] was 63% and the “%Inh” value [3, 7] was 100%. The “%Inh” value [4] was 98.1%, the “%Inh” value [5] was 16% and the “%Inh” value [6] was 18%.
In the case of `Cc1ccc(-n2nc(C(C)(C)C)cc2NC(=O)Nc2ccc(OCCN3CCOCC3)c3ccccc23)cc1` [GW839464], the “%Inh” value [2] was 0%, the “%Inh” value [4] was 56% and the “%Inh” value [5] was 90.5%.
For `C[C@@H]1CCN(C(=O)CC#N)C[C@@H]1N(C)c1ncnc2[nH]ccc12`, the “%Inh” value [1] was 0%, the “%Inh” value [2] was 0% and the “%Inh” value [3, 7] was 1%. The “%Inh” value [4] was 13%.
`NC(=O)c1cc(-c2ccccc2)cc2c(C3CCNCC3)c[nH]c12` [GSK301362] was tested, and the “%Inh” value [1] was 0%, the “%Inh” value [2] was 0% and the “%Inh” value [3, 7] was 0%. The “%Inh” value [4] was 0%, the “%Inh” value [5] was 35% and the “%Inh” value [6] was 0%.
`COc1ccc(C[C@@H](CN)NC(=O)c2cc(Br)c(-c3ccnc4[nH]ccc34)s2)cc1.Cl.Cl` [GSK1389063] was tested, and the “%Inh” value [1] was 0%, the “%Inh” value [2] was 0% and the “%Inh” value [3, 7] was 0%. For the same molecule, the “%Inh” value [4] was 0%, the “%Inh” value [5] was 46% and the “%Inh” value [6] was 0%.
With `CNC(=O)c1ccccc1Sc1ccc2c(/C=C/c3ccccn3)n[nH]c2c1` the “%Inh” value [1] was 53%, the “%Inh” value [2] was 0% and the “%Inh” value [3, 7] was 5%. For the same molecule, the “%Inh” value [4] was 15%, the “%Inh” value [5] was 10% and the “%Inh” value [6] was 25%.
In the case of `Cl.Oc1cc(-c2nc(-c3ccccc3)[nH]c2-c2ccncc2)ccc1Cl` [SB-386023], the “%Inh” value [1] was 25%, the “%Inh” value [2] was 15% and the “%Inh” value ([3]; 1 µM) was 85%. For the same molecule, the “%Inh” value [4] was 26%, the “%Inh” value [5] was 0% and the “%Inh” value [6] was 36%.
`C[C@H]1Oc2cc(cnc2N)-c2c(nn(C)c2C#N)CN(C)C(=O)c2ccc(F)cc21` was tested, and the “%Inh” value [1] was 0%, the “%Inh” value [2] was 0% and the “%Inh” value [3, 7] was 9%. The “%Inh” value [4] was 18%, the “%Inh” value [5] was 0% and the “%Inh” value [6] was 5%.
`CCN(CC)CCCCNc1ncc2cc(-c3c(Cl)cccc3Cl)c(NC(=O)NC(C)(C)C)nc2n1` was tested, and the “%Inh” value [1] was 1%, the “%Inh” value [2] was 0% and the “%Inh” value [3, 7] was 98.2%. For the same molecule, the “%Inh” value [4] was 81%, the “%Inh” value [5] was 28% and the “%Inh” value [6] was 26%.
For `CCn1c(-c2nonc2N)nc2c(C#CC(C)(C)O)nc(OCCN)cc21.Cl.Cl` [GSK902056], the “%Inh” value [1] was 14%, the “%Inh” value [2] was 0% and the “%Inh” value [3, 7] was 0%. The “%Inh” value [4] was 0%, the “%Inh” value [5] was 16% and the “%Inh” value [6] was 0%.
With `C[C@@H](Oc1cc(-c2cnn(C3CCNCC3)c2)cnc1N)c1c(Cl)ccc(F)c1Cl` the “%Inh” value [1] was 4%, the “%Inh” value [2] was 10% and the “%Inh” value [3, 7] was 2%. The “%Inh” value [4] was 25% and the “%Inh” value [5] was 30%.
In the case of `Cc1n[nH]c2ccc(-c3cc(OC[C@@H](N)Cc4ccccc4)cnc3-c3ccoc3)cc12.O=C(O)C(F)(F)F.O=C(O)C(F)(F)F` [GSK507358], the “%Inh” value [1] was 0%, the “%Inh” value [2] was 0% and the “%Inh” value [4] was 0%. The “%Inh” value [5] was 50% and the “%Inh” value [6] was 33%.
In the case of `CC(C)Nc1cc(-c2ccc3c(N)n[nH]c3c2)nc(N)n1` [GSK2221681], the “%Inh” value [1] was 0%, the “%Inh” value [2] was 0% and the “%Inh” value [3, 7] was 0%. For the same molecule, the “%Inh” value [4] was 0%, the “%Inh” value [5] was 1% and the “%Inh” value [6] was 2%.
In the case of `CC(C)N1C(=O)Cc2cc(Nc3ncc(C(F)(F)F)c(NCc4cccc(S(C)(=O)=O)c4)n3)ccc21`, the “%Inh” value [1] was 0%, the “%Inh” value [2] was 62% and the “%Inh” value [3, 7] was 96.4%. For the same molecule, the “%Inh” value [4] was 2%, the “%Inh” value [5] was 0% and the “%Inh” value [6] was 0%.
`CN(C)CCOc1ccc(-c2cc(-c3c[nH]nc3-c3ccccn3)ccn2)cc1` [GW835314] was tested, and the “%Inh” value [1] was 60%, the “%Inh” value [2] was 11% and the “%Inh” value [3, 7] was 16%. For the same molecule, the “%Inh” value [4] was 4%, the “%Inh” value [5] was 0% and the “%Inh” value [6] was 27%.
With `Cc1occc1-c1nc(N)c(OC[C@@H](N)Cc2c[nH]c3ccccc23)cc1-c1cc2c(C)n[nH]c2cn1` [GSK1660450] the “%Inh” value [1] was 31%, the “%Inh” value [2] was 0% and the “%Inh” value [4] was 0%. The “%Inh” value [5] was 22% and the “%Inh” value [6] was 24%.

Source: publication PMC5540273 (PLoS ONE, 2017)
